Measured values from PubChem BioAssay (NCATS).
Inconclusive results are not listed. Where a call stands in place of a potency, no number is given. Activity calls are given as the source filed them. Calls follow the shape of the dose curve; as a rule, active = well fitted curve in the direction sought with a large enough effect; inconclusive = small, poorly fitted or top-dose-only effect, or another doubt; inactive = no such curve, though single readings can be large; an effect the other way counts as inactive or inconclusive.

Columns and labels:
[1] = molecular target: Cellular tumor antigen p53 (Homo sapiens) (UniProt P04637); test: Primary qHTS for small molecule compounds that upregulate eGFP-tagged delta133p53alpha (in N-terminal) cells. (AID 2060322); details: NCI-H358 eGFP-delta133p53alpha fluorescence, 24 h; activation: active compounds read high; also: nearly all actives have a fitted effect of over 75% in size; also: potency is read from the fitted curve at half-maximal effect; as to activation: series mostly up to about 56 µM
In short: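 NCI-H358 cells pre-induced 24 h with 10 ng/ml doxycycline to express N-terminal eGFP-delta133p53alpha, then dosed 24 h at 37C without doxycycline; fixed, Hoechst-stained, GFP intensity by laser scanning cytometry, normalized to DMSO (0%) and 57.5 uM 5-azacytidine (100%).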

[2] = molecular target: Aldehyde dehydrogenase, mitochondrial (Homo sapiens) (UniProt P05091); test: qHTS for Inhibitors of the Aldehyde Dehydrogenase Family (ALDH2) Primary screen (AID 2061308); also: nearly all actives have a fitted effect of over 55% in size
[3] = molecular target: Retinaldehyde dehydrogenase 3 (Homo sapiens) (UniProt P47895); test: qHTS for Inhibitors of the Aldehyde Dehydrogenase Family (ALDH1A3) Primary screen (AID 2061315)

Cellular tumor antigen p53 (Homo sapiens), sequence (P04637 whole entry, looked up): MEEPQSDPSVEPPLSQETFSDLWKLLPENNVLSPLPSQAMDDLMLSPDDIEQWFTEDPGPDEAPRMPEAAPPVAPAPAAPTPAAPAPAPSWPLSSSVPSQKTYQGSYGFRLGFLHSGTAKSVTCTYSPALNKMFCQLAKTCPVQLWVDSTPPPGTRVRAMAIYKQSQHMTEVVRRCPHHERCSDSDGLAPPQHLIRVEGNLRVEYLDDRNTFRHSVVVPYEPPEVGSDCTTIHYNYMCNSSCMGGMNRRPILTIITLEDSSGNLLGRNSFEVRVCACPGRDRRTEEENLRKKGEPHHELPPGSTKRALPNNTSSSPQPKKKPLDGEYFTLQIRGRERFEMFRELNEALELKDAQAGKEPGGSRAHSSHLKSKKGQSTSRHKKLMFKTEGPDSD

Compound | activation [1] | Potency [2] | Potency [3] | Potency [1]
C=C1CC[C@@H]2[C@](C)(CO)[C@H](O)CC[C@@]2(C)[C@@H]1C/C=C1/C(=O)OCC1OC(=O)/C(=C/CO)C(O)C[C@@H]1C(=C)CC[C@@H]2[C@](C)(CO)[C@H](O)CC[C@]21C (some centres undefined) | 13% (inactive) | inactive | inactive | –
COC(=O)CCC(=O)OC[C@]1(C)CCC[C@@]2(C)C3CC[C@]4(C)C=CC3(CCC12)C4 (some centres undefined) | -8.4% (inactive) | inactive | inactive | –
COC(=O)C12CCC(C)C(C)C1C1=CCC3C4(C)CCC(OC(C)=O)C(C)(C)C4CCC3(C)C1(C)CC2 (centres undefined) | -12.2% (inactive) | inactive | inactive | –
C[C@H](O)[C@H](O)/C=C/c1cccc(O)c1CO | -15.3% (inactive) | inactive | inactive | –
C=C(CCO)C(=O)OCC1OCC(OC(=O)C(=C)CCO[C@@H]2O[C@H](CO)[C@@H](O)[C@H](O)[C@H]2O)C(O)C1O (some centres undefined) | -8.4% (inactive) | inactive | inactive | –
O=S(=O)(N[C@H]1CCCC[C@@H]1N1CCOCC1)c1ccc(Cl)cc1 | -16.3% (inactive) | inactive | inactive | –
CC(=O)c1[nH]cc(CCC(=O)O)c1CC(=O)O | -15.3% (inactive) | inactive | inactive | –
OCC(CO[C@@H]1O[C@H](CO)[C@@H](O)[C@H](O)[C@H]1O)c1ccc2c(c1)OCO2 (some centres undefined) | 24.1% (inactive) | inactive | inactive | –
C=C1[C@@H]2CC[C@@H]3[C@@](CCC4C(C(=O)O)(C(=O)O)C[C@@H](O[C@@H]5O[C@H](CO)[C@@H](O)[C@H](O)[C@H]5OC(=O)CC(C)C)C[C@]43C)(C2)[C@H]1O (some centres undefined) | -16% (inactive) | inactive | inactive | –
Cc1cccc(S(=O)(=O)N2CCC[C@@H]2CCN2CCC(C)CC2)c1 | 0% (inactive) | inactive | inactive | –
OCc1ccc(O[C@@H]2O[C@H](CO)[C@@H](O)[C@H](O)[C@H]2O)cc1 | 2.68% (inactive) | inactive | inactive | –
CC(C)(O[C@@H]1O[C@H](CO)[C@@H](O)[C@H](O)[C@H]1O)C(OC(=O)/C=C\c1ccc(O)cc1)C(=O)OCc1ccc(O[C@@H]2O[C@H](CO)[C@@H](O)[C@H](O)[C@H]2O)cc1 (some centres undefined) | -8.4% (inactive) | inactive | inactive | –
C=C1CC(=O)C2OC2(C)CC2OC(=O)C(=C)C2C(O)C1OC(=O)/C(C)=C\C (centres undefined) | – | inactive | inactive | 16.6 µM (active)
COc1ccc(C2(N(C)C(=O)c3ccc(NC(=O)c4ccco4)cc3)CCOCC2)cc1 | -10.7% (inactive) | inactive | inactive | –
Nc1nc2c(nc(Br)n2[C@@H]2O[C@@H]3COP(=O)(O)O[C@H]3[C@H]2O)c(=O)[nH]1 | -14.3% (inactive) | inactive | inactive | –
CC1=C(CC/C(C)=C/C(=O)O)[C@@]2(C)CCCC(C)(C)C2CC1=O (some centres undefined) | 6.25% (inactive) | inactive | inactive | –
CC(=O)N[C@H]1[C@H](O[C@H]2CC[C@]3(C)C4CC=C5[C@@H]6CC(C)(C)CC[C@]6(C(=O)O)[C@H](O)C[C@@]5(C)[C@]4(C)CC[C@H]3C2(C)C)O[C@H](CO)[C@@H](O)[C@@H]1O (some centres undefined) | 9.82% (inactive) | inactive | inactive | –
CC1(C)CC[C@]2(C(=O)O)CC[C@]3(C)C(=CCC4[C@@]5(C)C[C@@H](O)[C@H](O)C(C)(C)C5CC[C@]43C)[C@@H]2[C@@H]1O (some centres undefined) | -0.893% (inactive) | inactive | inactive | –
C/C=C1/[C@H](O[C@@H]2O[C@H](CO)[C@@H](O)[C@H](O)[C@H]2O)OC=C2C(=O)O[C@@H]3C[C@@H](C(C)CO)[C@H](COC(=O)C[C@H]21)[C@H]3C (some centres undefined) | -3.57% (inactive) | inactive | inactive | –
Cc1cc(O[C@@H]2O[C@H](COC(=O)CC(=O)O)[C@@H](O)[C@H](O)[C@H]2O)c(C(C)C)cc1O | 0.763% (inactive) | inactive | inactive | –
COC(=O)[C@@H](O)[C@H]1[C@@]2(C)CC3(O)[C@@H](C(=O)[C@H]2O)[C@]24O[C@]25CC(=O)O[C@@H](c2ccoc2)[C@]5(C)CCC4[C@]13C (some centres undefined) | -13% (inactive) | inactive | inactive | –
CC1=CC2(O)/C=C/C(C)(O)CC(O)/C=C/C(=O)OC23C(=O)NC(CC(C)C)C3C1C (centres undefined) | -2.29% (inactive) | inactive | inactive | –
COc1ccccc1-c1ccc(-c2cn(C(=O)N3CCCCC3Cc3ccccc3)nn2)cc1 (centres undefined) | -5% (inactive) | inactive | inactive | –
